# According to PubChem BioAssay AID1159580 (chemical genetic matrix, 2015):
# The campaign covered roughly 5,500 compounds. About 2,000 (36%) were called active. Another 18% or so got no clear call; they are omitted. The list shows a part of the results. A number with no mark means an inactive call. No stated cut-off is given here; in the data, active means normalized growth mostly below about 0.91 (no sharp cut-off); inconclusive means no clear call, values can overlap the other calls; inactive means mostly above about 0.92.
# Assay: chemical genetic growth profiling, strain panel (AID 1159580);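 further: tested at 20 µM; growth read once vehicle control cultures reached saturation at 30 °C; 1 = growth at the plate median or of vehicle wells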
# Conditions: S. cerevisiae deletion strains, growth OD
# [1] = locus YAL013W, strain DEP1, stronger effect = lower value
# [2] = locus YAL040C, strain CLN3, stronger effect = lower value
# [3] = locus YDR150W, strain NUM1, stronger effect = lower value
# [4] = locus YDR363W, strain ESC2, stronger effect = lower value
# [5] = locus YER002W, strain NOP16, stronger effect = lower value
# [6] = locus YGR078C, strain PAC10, stronger effect = lower value
# [7] = locus YJR075W, strain HOC1, stronger effect = lower value
# [8] = locus YNL175C, strain NOP13, stronger effect = lower value
# [9] = locus YNL197C, strain WHI3, stronger effect = lower value
# [10] = locus YNL224C, strain SQS1, stronger effect = lower value
# [11] = locus YNL322C, strain KRE1, stronger effect = lower value
# [12] = locus YOR083W, strain WHI5 (second series), stronger effect = lower value
# [13] = locus YPL055C, strain LGE1, stronger effect = lower value
# [14] = locus YPL241C, strain CIN2, stronger effect = lower value
# [15] = locus YCL061C, strain MRC1 (second series), stronger effect = lower value
# [16] = locus YNL153C, strain GIM3, stronger effect = lower value
# [17] = locus YMR307W, strain GAS1, stronger effect = lower value
compound,measurement,setting,value
S=C(S)N1CCCC1,normalized growth,[1],0.676 (active)
same,normalized growth,[2],1
same,normalized growth,[3],0.634 (active)
same,normalized growth,[4],0.804 (active)
same,normalized growth,[5],0.992
same,normalized growth,[6],0.977
same,normalized growth,[7],0.52 (active)
same,normalized growth,[8],0.98
same,normalized growth,[9],0.409 (active)
same,normalized growth,[10],0.966
same,normalized growth,[11],0.916
same,normalized growth,[12],0.175 (active)
same,normalized growth,[13],0.454 (active)
same,normalized growth,[14],0.943 (active)
Fc1ccc(Nc2nc(-c3ccc(F)c(F)c3)cs2)c(F)c1,normalized growth,"locus YAR019C, strain CDC15, stronger effect = lower value",0.14 (active)
same,normalized growth,"locus YBL105C, strain PKC1, stronger effect = lower value",0.104 (active)
same,normalized growth,"locus YBR135W, strain CKS1, stronger effect = lower value",0.0961 (active)
same,normalized growth,"locus YBR136W, strain MEC1, stronger effect = lower value",0.0962 (active)
same,normalized growth,"locus YBR160W, strain CDC28, stronger effect = lower value",0.12 (active)
same,normalized growth,"locus YDL017W, strain CDC7, stronger effect = lower value",0.128 (active)
same,normalized growth,"locus YDL028C, strain MPS1, stronger effect = lower value",0.104 (active)
same,normalized growth,"locus YDL101C, strain DUN1, stronger effect = lower value",0.282 (active)
same,normalized growth,"locus YDL108W, strain KIN28, stronger effect = lower value",0.132 (active)
same,normalized growth,"locus YDL132W, strain cdc53, stronger effect = lower value",0.0939 (active)
same,normalized growth,"locus YDL214C, strain PRR2, stronger effect = lower value",0.182 (active)
same,normalized growth,"locus YDR052C, strain DBF4, stronger effect = lower value",0.181 (active)
same,normalized growth,"locus YDR054C, strain cdc34, stronger effect = lower value",0.094 (active)
same,normalized growth,"locus YDR226W, strain ADK1, stronger effect = lower value",0.107 (active)
same,normalized growth,"locus YDR477W, strain SNF1, stronger effect = lower value",0.102 (active)
same,normalized growth,"locus YER123W, strain YCK3, stronger effect = lower value",0.173 (active)
same,normalized growth,"locus YER133W, strain GLC7, stronger effect = lower value",0.17 (active)
same,normalized growth,"locus YFL009W, strain cdc4, stronger effect = lower value",0.0952 (active)
same,normalized growth,"locus YFL029C, strain CAK1, stronger effect = lower value",0.0895 (active)
same,normalized growth,"locus YFR003C, strain YPI1, stronger effect = lower value",0.105 (active)
same,normalized growth,"locus YFR019W, strain FAB1, stronger effect = lower value",0.102 (active)
same,normalized growth,"locus YFR028C, strain CDC14, stronger effect = lower value",0.0972 (active)
same,normalized growth,"locus YGR040W, strain KSS1, stronger effect = lower value",0.102 (active)
same,normalized growth,"locus YGR052W, strain FMP48, stronger effect = lower value",0.144 (active)
same,normalized growth,"locus YGR092W, strain DBF2, stronger effect = lower value",0.11 (active)
same,normalized growth,"locus YHR030C, strain SLT2, stronger effect = lower value",0.141 (active)
same,normalized growth,"locus YHR079C, strain IRE1, stronger effect = lower value",0.158 (active)
same,normalized growth,"locus YHR082C, strain KSP1, stronger effect = lower value",0.155 (active)
same,normalized growth,"locus YHR205W, strain SCH9, stronger effect = lower value",0.000718 (active)
same,normalized growth,"locus YIL147C, strain SLN1, stronger effect = lower value",0.133 (active)
same,normalized growth,"locus YJL095W, strain BCK1, stronger effect = lower value",0.133 (active)
same,normalized growth,"locus YJL128C, strain PBS2, stronger effect = lower value",0.0972 (active)
same,normalized growth,"locus YJL157C, strain FAR1, stronger effect = lower value",0.199 (active)
same,normalized growth,"locus YJR016C, strain ILV3, stronger effect = lower value",0.0878 (active)
same,normalized growth,"locus YJR066W, strain TOR1 (second series), stronger effect = lower value",0.0987 (active)
same,normalized growth,"locus YJR066W, strain TOR1, stronger effect = lower value",0.111 (active)
same,normalized growth,"locus YKL048C, strain ELM1, stronger effect = lower value",0.145 (active)
same,normalized growth,"locus YKL067W, strain YNK1, stronger effect = lower value",0.182 (active)
same,normalized growth,"locus YKL101W, strain HSL1, stronger effect = lower value",0.132 (active)
same,normalized growth,"locus YKL193C, strain SDS22, stronger effect = lower value",0.0966 (active)
same,normalized growth,"locus YKL203C, strain TOR2, stronger effect = lower value",0.104 (active)
same,normalized growth,"locus YLR113W, strain HOG1, stronger effect = lower value",0.189 (active)
same,normalized growth,"locus YLR133W, strain CKI1, stronger effect = lower value",0.0955 (active)
same,normalized growth,"locus YLR403W, strain SFP1, stronger effect = lower value",0.0012 (active)
same,normalized growth,"locus YML070W, strain DAK1, stronger effect = lower value",0.113 (active)
same,normalized growth,"locus YMR001C, strain CDC5, stronger effect = lower value",0.0929 (active)
same,normalized growth,"locus YMR205C, strain PFK2 (second series), stronger effect = lower value",0.0941 (active)
same,normalized growth,"locus YMR277W, strain FCP1, stronger effect = lower value",0.0934 (active)
same,normalized growth,"locus YNL006W, strain LST8, stronger effect = lower value",0.106 (active)
same,normalized growth,"locus YNL020C, strain ARK1, stronger effect = lower value",0.107 (active)
same,normalized growth,"locus YNL161W, strain CBK1, stronger effect = lower value",0.475 (active)
same,normalized growth,"locus YNL183C, strain NPR1, stronger effect = lower value",0.155 (active)
same,normalized growth,"locus YNL207W, strain RIO2, stronger effect = lower value",0.114 (active)
same,normalized growth,"locus YNL222W, strain SSU72, stronger effect = lower value",0.101 (active)
same,normalized growth,"locus YNL307C, strain MCK1 (second series), stronger effect = lower value",0.117 (active)
same,normalized growth,"locus YOL078W, strain AVO1, stronger effect = lower value",0.092 (active)
same,normalized growth,"locus YOL136C, strain PFK27, stronger effect = lower value",0.197 (active)
same,normalized growth,"locus YOR061W, strain CKA2, stronger effect = lower value",0.102 (active)
same,normalized growth,"locus YOR119C, strain RIO1, stronger effect = lower value",0.107 (active)
same,normalized growth,"locus YOR231W, strain MKK1, stronger effect = lower value",0.169 (active)
same,normalized growth,"locus YOR329C, strain SCD5, stronger effect = lower value",0.117 (active)
same,normalized growth,"locus YPL031C, strain PHO85, stronger effect = lower value",0.114 (active)
same,normalized growth,"locus YPL153C, strain RAD53, stronger effect = lower value",0.116 (active)
same,normalized growth,"locus YPL204W, strain HRR25, stronger effect = lower value",0.104 (active)
same,normalized growth,"locus YPL209C, strain IPL1, stronger effect = lower value",0.0912 (active)
same,normalized growth,"locus YPL256C, strain CLN2, stronger effect = lower value",0.179 (active)
same,normalized growth,"locus YPR025C, strain CCL1, stronger effect = lower value",0.0957 (active)
same,normalized growth,"locus YPR106W, strain ISR1, stronger effect = lower value",0.099 (active)
same,normalized growth,"locus YPR111W, strain DBF20, stronger effect = lower value",0.101 (active)
same,normalized growth,"strain NNK1, stronger effect = lower value",0.114 (active)
same,normalized growth,"strain TSCII, stronger effect = lower value",0.106 (active)
N[C@@H](CCCC(=O)O)C(=O)O,normalized growth,[1],1.01
same,normalized growth,[2],1.08
same,normalized growth,[15],1.01
same,normalized growth,[4],1.02
same,normalized growth,[5],0.981
same,normalized growth,[6],1.01
same,normalized growth,[7],1.01
same,normalized growth,"locus YMR263W, strain SAP30, stronger effect = lower value",1
same,normalized growth,[16],1.02
same,normalized growth,[8],1
same,normalized growth,[9],1.03
same,normalized growth,[10],0.988
same,normalized growth,[11],1.02
same,normalized growth,[12],0.993
same,normalized growth,[13],0.988
C[N+](C)(C)CC#CCN1CCCC1=O,normalized growth,[2],0.99
same,normalized growth,[15],0.996
same,normalized growth,[3],1.01
same,normalized growth,[4],1
same,normalized growth,[5],0.985
same,normalized growth,[6],0.991
same,normalized growth,[17],1.01
same,normalized growth,[16],0.994
same,normalized growth,[8],0.996
same,normalized growth,[9],0.996
same,normalized growth,[10],0.996
same,normalized growth,[11],1
same,normalized growth,[12],1.01
O=c1[nH]c2ccccc2n1CCCN1CCN(C(c2ccccc2)c2ccccc2)CC1,normalized growth,[2],1.02
same,normalized growth,[15],1
same,normalized growth,[3],1.01
same,normalized growth,[4],1.01
same,normalized growth,[5],1.07
same,normalized growth,[6],1.02
same,normalized growth,[7],1
same,normalized growth,[17],1.03
same,normalized growth,"locus YNL128W, strain TEP1, stronger effect = lower value",1.19 [resistant] (active)
same,normalized growth,[8],1.04
same,normalized growth,[9],1.04
same,normalized growth,[10],1.04
same,normalized growth,[11],1.01
same,normalized growth,[12],0.92
same,normalized growth,[13],1.02
same,normalized growth,[14],1
